Laboratory results from article PMC5540273 (PLoS ONE, 2017).

Test system: T1, ERK8
T1 construct: gene MAPK15
Details: concentration: 1 μM, replicates: in singlicate; n = 1
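Note: KINOMEscan kinase panel screen.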

| Compound | %Inh [%] |
| --- | --- |
| Cn1cc(-c2[nH]c3cc(NC(=O)[C@H](N)C4CCCCC4)cc4c3c2C=NNC4=O)cn1 | 55 |
| O=C(Nc1ccccc1F)NC1CCN(c2ccnc(Nc3ccc(F)cc3)n2)CC1 [GSK1379800] | 0 |
| Cc1ccc(F)c(C(=O)Nc2cccc(-c3nn4ccccc4c3-c3ccnc(Nc4cccc(F)c4)n3)c2)c1F [GSK361061] | 0 |
| O=C(O)C(F)(F)F.O=C(O)C(F)(F)F.O=c1[nH]ccc2nc(N[C@@H]3CCCNC3)nc(Nc3ccc(S(=O)(=O)N4CCOCC4)cc3)c12 [GSK2177277] | 99.2 |
| CN1CCN(CCCNc2nccc(-c3c(-c4ccc(F)cc4)nn4cc(C(F)(F)F)ccc34)n2)CC1 [GW621581] | 31 |
| CSc1cccc2c(-c3ccncn3)c(-c3ccc(F)cc3)nn12 [GW514786] | 0 |
| O=C(Nc1cccc(-c2nn3ccccc3c2-c2ccnc(Nc3cccc(C(F)(F)F)c3)n2)c1)c1c(F)cccc1F [GSK292658] | 9 |
| COc1ccc(Nc2nccc(N3CCC(NC(=O)Nc4cccc(OC)c4)C3)n2)cc1 (centres unmarked) [GSK1379742] | 36 |
| Cc1cccc(NC(=O)Nc2ccc(Oc3ncnc4ccn(C)c34)cc2)c1 | 12 |
| O=C(NC1CCN(c2ccnc(Nc3ccc(F)cc3)n2)C1)c1cc2ccccc2s1 (centres unmarked) [GSK1379716] | 0 |
| O=c1[nH]cc(-c2ccc(N3CCOCC3)cc2)c2sc(-c3cn[nH]c3)cc12 [GSK2276055] | 0 |
| Nc1ncc(-c2cccnc2)c2scc(-c3ccc4c(c3)CCN4C(=O)Cc3ccccc3)c12 [GSK683281] | 0 |
| O=C(Nc1cccc(Oc2ccc3nc(NC(=O)C4CC4)cn3n2)c1)c1ccccc1C(F)(F)F | 20 |
| Cl.Cl.NCC(NCc1ccc(-c2ccnc3[nH]ccc23)s1)c1ccccc1 (centres unmarked) [GSK1321565] | 18 |
| COc1ccc(CNC(=O)NC2CCN(c3ccnc(Nc4ccc(F)cc4)n3)CC2)cc1 [GSK1379788] | 0 |
| CCn1c(-c2nonc2N)nc2c(C#CC(C)(C)O)nc(OC[C@H](N)c3ccccc3)cc21 [GSK943949] | 7 |

| Compound | %Inh [%] |
| --- | --- |
| CN(c1ccc(NC(=O)Nc2cc(C(F)(F)F)ccc2F)cc1)c1ccnc(Nc2ccc(S(N)(=O)=O)cc2)n1 [GW809893] | 98.6 |
| O=C(Nc1n[nH]c2nc(-c3ccc(O)cc3)ccc12)C1CC1 [SB-710363] | 90.2 |
| O=C(Nc1cccc(-c2nn3ccccc3c2-c2ccnc(Nc3cccc(F)c3)n2)c1)c1c(F)ccc(F)c1Cl [GSK357952] | 20 |
| Nc1ncnc2c1nc(-c1ccccc1)n2-c1ccccc1 [SKF-97293] | 13 |
| Cc1cccc(Nc2nc(N[C@H]3CCNC3)ncc2C(N)=O)c1.Cl [GSK2197149] | 12 |
| COc1cccc(C2=C(Nc3ccc(Cl)c(C(=O)O)c3)C(=O)NC2=O)c1 [SB-390769] | 0 |
| COc1cc(Nc2nccc(-c3c(-c4cccc(NC(=O)c5c(F)cccc5F)c4)nn4ccccc34)n2)cc(OC)c1OC [GSK323521] | 24 |
| CC(=O)Nc1nc2cnc(Nc3cc(NC(=O)c4cccc(C5(C#N)CC5)c4Cl)ccc3C)nc2s1 | 0 |
| c1ccc(Oc2ccc(Nc3ccnc4cc(-c5ccc(CNCCN6CCOCC6)o5)ccc34)cc2)nc1 [GW567145] | 0 |
| CNC(=O)c1ccccc1Nc1nc(Nc2ccc(N3CCOCC3)cc2)ncc1Cl.Cl [GSK1576028] | 99.5 |
| Cl.Cl.NCC(NC(=O)c1cc(-c2ccccc2)c(-c2ccnc3[nH]ccc23)s1)c1ccccc1 (centres unmarked) [GSK1321561] | 0 |
| Fc1ccc(-c2ncn(C3CCNCC3)c2-c2ccnc(Oc3ccc(-c4ccccc4)cc3)n2)cc1 [SB-245391] | 31 |
| Cn1cc(-c2ccc3c(c2)CCN3C(=O)Cc2cccc(F)c2)c2c(N)ncnc21 [GSK2603358] | 0 |
| COc1cc(Nc2nccc(N3CCC(NC(=O)c4cc5ccccc5s4)C3)n2)cc(OC)c1OC (centres unmarked) [GSK1379760] | 0 |
| CC(=O)N1CCN(c2ccc(Nc3nccc(-c4sc(C(C)C)nc4-c4cccc(NS(=O)(=O)c5cccc(Cl)c5)c4)n3)cn2)CC1 [GSK1660437] | 66 |
| COc1cc(Nc2ncc3c(C)nc(-c4cc5ccccc5[nH]4)n3n2)cc(OC)c1OC [GW869516] | 0 |
